Source: PubChem
TWEAK Fn14 block – blocks TWEAK-Fn14 interaction in a reporter cell assay; TWEAK-stimulated Fn14 reporter cells, luciferase luminescence, 8 h; inhibition, % at 10 µM; actives 2% (n = 360,000); in the data active = inhibition above about 50%
LMP1 NFkB inh – Epstein-Barr LMP1 NF-kappaB reporter inhibition. inhibition, % at 12.5 µM. AID 504558. actives 0.69% (n = 350,000). LMP1-induced NF-kappaB luciferase reporter cells, luminescence; in the data active = inhibition above about 41%
TROY signal inh – TROY signaling inhibition. AID 1347056. Q293 LMP1-TROYcd NF-kB luciferase reporter, 4 h. inhibition, % at 10 µM. actives 0.98% (n = 360,000);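 active = compounds whose plate-normalised and pattern-corrected inhibition of the luciferase reporter signal at the single screening dose is 50% or more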
HSF1 inh – HSF1 inhibition. NIH3T3-HGL HSE-luciferase, MG132-induced, luminescence 8 h; hits give low values. actives 0.77% (n = 300,000). activity change, negative = inhibition, % at 7.5 µM (by protocol);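 active = more than half of replicate wells show activity change below -50%, luminescence cut by over half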;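 note: luciferase reports HSF-1 transcriptional activity via heat shock element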
HSP90 refold inh – HSP90 refolding inhibition in rabbit reticulocyte lysate | inhibition, % at 5.6 µM | actives 0.91% (n = 290,000) | luciferase refolding luminescence, 3 h | AID 1789;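 active = inhibition above the screen-wide mean plus 3 SD, computed separately per campaign, cut at about 16% in these data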;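 note: inhibitors lower the luminescence because luciferase stays unfolded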
HSF1 activator – increases HSF-1 driven luciferase reporter signal; NIH3T3-HGL HSF-1 luciferase reporter, MG132, 8 h; 100% = twice DMSO control signal; actives 1.7% (n = 300,000); activation, % at 9 µM;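 active = mean replicate activation of at least 50% with a set share of replicates each reaching 50%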
A number is an active result. Rows were chosen to be rich in hits. Some 4.7% of all compounds tested hit in one or more screens of this group.

`O=C(/C(=C/c1ccc(Cl)cc1)c1nc2ccccc2[nH]1)c1cccs1` gave TWEAK Fn14 block inactive, LMP1 NFkB inh inactive, TROY signal inh inactive, HSF1 inh inactive, HSP90 refold inh inactive and HSF1 activator 240.6.
For Cc1ccc(-c2nnc(-c3ccccc3Br)o2)cc1 the results were TWEAK Fn14 block 56.6, LMP1 NFkB inh inactive, TROY signal inh inactive, HSF1 inh inactive, HSP90 refold inh inactive and HSF1 activator inconclusive.
For O=C1CCCCCCC(=O)[C@H](O)C[C@H](c2ccccc2)O1 the results were TWEAK Fn14 block inactive and TROY signal inh inactive.
`O=C(CCc1ccc(O)cc1)c1c(O)cc(O)cc1O` gave TWEAK Fn14 block inactive, LMP1 NFkB inh inactive, TROY signal inh inactive, HSF1 inh inactive and HSF1 activator inactive.
`O=C(CCCOc1ccccc1)N1CCN(c2ccccn2)CC1` gave TWEAK Fn14 block 70, LMP1 NFkB inh inactive, TROY signal inh inactive, HSF1 inh inactive, HSP90 refold inh inactive and HSF1 activator inactive.
Screening CC(C)Oc1ccc2c(=O)c(-c3ccccc3)coc2c1 returned TWEAK Fn14 block inactive, LMP1 NFkB inh inactive, TROY signal inh inactive, HSF1 inh inactive, HSP90 refold inh inactive and HSF1 activator inactive.
COc1cc(/C=C2\CC/C(=C\c3cc(OC)c(OC)c(OC)c3)C2=O)cc(OC)c1OC was read as TWEAK Fn14 block inactive, LMP1 NFkB inh inactive, TROY signal inh inactive, HSF1 inh inactive, HSP90 refold inh inactive and HSF1 activator inactive.
`CCc1nc2c(OCCC3CCCCC3)cccn2c1N(C=O)Cc1ccccc1` gave TWEAK Fn14 block inactive and TROY signal inh inactive.
For Cc1cc(C)n(CCNC(=O)[C@H]2O[C@@H](n3cnc4c(N)ncnc43)[C@H](O)[C@@H]2O)n1 the results were TWEAK Fn14 block inactive and TROY signal inh inactive.
For COc1ccc(-c2ccc3c(c2)S(=O)(=O)c2cccc(C(=O)N4CCN(C5CCCCC5)CC4)c2C3=O)cc1OC the results were TWEAK Fn14 block inactive, LMP1 NFkB inh inactive and TROY signal inh inactive.
COc1ccccc1-c1cc(C(=O)NC(C)c2ccccc2)no1 (stereo not given) was read as TWEAK Fn14 block inactive, LMP1 NFkB inh inactive, TROY signal inh inactive, HSF1 inh inactive, HSP90 refold inh inactive and HSF1 activator inactive.
C=CC(=O)Oc1ccc(N2Cc3ccccc3C2=O)cc1 was read as TWEAK Fn14 block inactive, TROY signal inh inactive, HSF1 inh inactive and HSF1 activator 69.9.
Cc1cc(C)c2c(N)c(-c3nc4ccccc4[nH]3)sc2n1 was read as TWEAK Fn14 block inactive, LMP1 NFkB inh inactive, TROY signal inh inactive, HSF1 inh inactive, HSP90 refold inh inactive and HSF1 activator 73.2.
For CCCN1CCC(=NNc2ccc(C(=O)O)cc2)CC1 the results were TWEAK Fn14 block 52, LMP1 NFkB inh inactive, TROY signal inh inactive, HSF1 inh inactive, HSP90 refold inh inactive and HSF1 activator inactive.
Screening Oc1ccc2ccccc2c1N=Nc1ccccn1 returned TWEAK Fn14 block inactive, LMP1 NFkB inh 63.0, TROY signal inh inactive, HSF1 inh inactive, HSP90 refold inh inactive and HSF1 activator inactive.
For CC(CCl)n1c(=O)c2ccccc2n1C(=O)c1ccccc1 (stereo not given) the results were TWEAK Fn14 block inactive and TROY signal inh inactive.
`COc1ccc2[nH]c3c(c2c1)CCn1c-3nc2ccccc2c1=O` gave TWEAK Fn14 block 51.4, LMP1 NFkB inh inactive, TROY signal inh inactive and HSP90 refold inh inactive.
Screening COc1ccccc1OCCC(=O)OCC(=O)NCc1ccc(Cl)cc1 returned TWEAK Fn14 block inactive, LMP1 NFkB inh inactive, TROY signal inh inactive, HSF1 inh inactive, HSP90 refold inh inactive and HSF1 activator inactive.
`CC(C)n1cnc2cc(NCc3ccccn3)ccc21` gave TWEAK Fn14 block inactive, LMP1 NFkB inh inactive, TROY signal inh 52, HSF1 inh inactive, HSP90 refold inh inactive and HSF1 activator inactive.
Screening Cc1nnc(NCCc2ccccc2)c2ccccc12 returned TWEAK Fn14 block inactive, LMP1 NFkB inh inactive, TROY signal inh inactive, HSF1 inh inactive, HSP90 refold inh inactive and HSF1 activator 53.6.
`O=S1(=O)CC(N2CCN(CC3CC3)CC2)CN1Cc1ccccc1` (stereo not given) gave TWEAK Fn14 block inactive and TROY signal inh inactive.
`CCCCCCn1c(C(C)NC(=O)c2ccco2)nc2ccccc21` (stereo not given) gave TWEAK Fn14 block inactive, LMP1 NFkB inh inactive, TROY signal inh inactive, HSF1 inh inactive, HSP90 refold inh inactive and HSF1 activator inactive.
